The molecules below were run against Voltage-gated potassium channel subunit beta-2 (Rattus norvegicus) (UniProt P62483) (assay: KvBeta enzyme negative modulators, primary screen, biochemical, NADPH fluorescence (AID 622;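 further: slope of raw intensity against log time taken from 70 to 1610 s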)). Conditions: recombinant KvBeta, 4-cyanobenzaldehyde reduction, at 10 µM, active compounds read high;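 active means fluorescence slope higher than the sample average by over 3 SD (cut at about -0.22 in these data, passing the limit was not always enough); inactive means the rest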.
Voltage-gated potassium channel subunit beta-2 (Rattus norvegicus), sequence (P62483 whole entry, looked up): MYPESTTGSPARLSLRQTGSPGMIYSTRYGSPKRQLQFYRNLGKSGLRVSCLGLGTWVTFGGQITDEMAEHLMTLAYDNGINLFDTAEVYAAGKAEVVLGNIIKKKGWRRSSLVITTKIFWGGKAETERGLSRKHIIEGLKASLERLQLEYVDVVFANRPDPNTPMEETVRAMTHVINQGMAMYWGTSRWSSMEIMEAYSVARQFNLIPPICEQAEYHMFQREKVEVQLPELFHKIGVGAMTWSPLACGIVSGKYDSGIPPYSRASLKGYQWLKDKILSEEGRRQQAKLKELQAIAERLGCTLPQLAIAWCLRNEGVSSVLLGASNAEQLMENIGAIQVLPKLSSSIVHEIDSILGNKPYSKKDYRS

Fluorescence slope, inactive:
Cc1ccc(NC2=NC(c3ccccc3)n3c(nc(C)cc3=O)N2)cc1 (stereo unspecified) -0.529
CC(C)NC(=O)NC(=O)COc1cccc2c1OC(C)(C)C2 -0.556
COCCOc1nc2ccccc2nc1C -0.615
O=C(CSc1nnc2scc(-c3ccccc3)n12)N1CCN(Cc2ccccc2)CC1 -0.5
CN1CCCN(C(=O)c2cc(=O)[nH]c3ccccc23)c2nc3ccccc3nc21 -0.394
CCOc1ccc(OCC)c(NC(=O)C2CCN(S(=O)(=O)c3cnc[nH]3)CC2)c1 -0.572
CC(=O)Nc1cccc(NC(=O)CSc2nnnn2C(C)C)c1 -0.436
CCc1ccc2oc(-c3cc(N)ccc3Cl)nc2c1 -0.298
CC(C)CCn1c(SCC#N)nc2c(sc3ccccc32)c1=O -0.485
O=c1c2c(nc3nc(COc4ccccc4)[nH]n13)CCC2 -0.539
CCCCC(=O)Nc1nn(CCC)c2nc3ccccc3cc12 -0.568
COc1nc2ccc(C)cc2cc1-c1noc(-c2cccnc2)n1 -0.456
O=C(NC1CCCc2ccccc21)C1CCN(S(=O)(=O)c2cnc[nH]2)CC1 (stereo unspecified) -0.566
CCn1cc(C2=NOC(C(=O)Nc3cc(C)nn3-c3ccccc3)C2)c(C)n1 (stereo unspecified) -0.448
CC(C)CC(c1nnnn1C1CCCC1)N1CCN(c2ccccc2F)CC1 (stereo unspecified) -0.589
Cc1cc2c(s1)c1cnn(CC(=O)NCCc3ccccc3)c(=O)c1n2C -0.236
